AHR activator = activates the human aryl hydrocarbon receptor; activation, % at 5 µM; 320,000 tested, 2.5% active; AID 2796; AHR-responsive luciferase reporter cells, luminescence; in the data active means activation above about 47%
NTR1 agonist = NTR1 (human) agonism | activation, % at 20 µM | 330,000 tested, 0.17% active | NTR1-U2OS beta-arrestin-GFP spot imaging, agonist mode;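 active means activation at or above 40% of the spot to cytoplasm intensity ratio, with at least 20 cells analyzed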
Target sequence (P30989 whole entry, looked up): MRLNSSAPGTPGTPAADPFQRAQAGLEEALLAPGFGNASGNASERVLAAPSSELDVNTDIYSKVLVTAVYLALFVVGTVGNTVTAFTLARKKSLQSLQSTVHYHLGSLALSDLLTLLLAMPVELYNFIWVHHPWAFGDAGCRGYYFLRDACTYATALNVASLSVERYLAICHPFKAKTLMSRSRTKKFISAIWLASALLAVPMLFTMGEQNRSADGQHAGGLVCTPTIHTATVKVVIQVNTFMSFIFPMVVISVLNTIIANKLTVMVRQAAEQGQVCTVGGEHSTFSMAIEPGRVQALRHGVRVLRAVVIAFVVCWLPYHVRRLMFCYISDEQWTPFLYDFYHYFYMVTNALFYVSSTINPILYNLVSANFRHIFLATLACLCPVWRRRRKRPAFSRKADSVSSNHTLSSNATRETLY
APOBEC3A inh = human APOBEC3A DNA deaminase inhibition; P31941; recombinant A3A, FAM/TAMRA ssDNA deamination fluorescence; inhibition, % at 20 µM; 330,000 tested, 0.41% active;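 active means at least 40% inhibition at 20 µM here, with at most 30% in a related deaminase screen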
A3G deaminase = APOBEC3G (human) deaminase inhibition. Q9HC16. recombinant A3G, ssDNA deamination FAM/TAMRA fluorescence. inhibition, % at 20 µM. 330,000 tested, 0.28% active;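 active means inhibition of at least 40% at 20 µM, with no more than 30% in the related APOBEC3A deaminase screen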
AHR act cf = human AHR activation, confirmation | shares compounds with AHR activator | human cells, AHR-responsive luciferase reporter, luminescence | activation, % at 9 µM | 2,300 tested, 87% active; in the data active means activation above about 49%;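 further: HepG2 hepatoma cells carrying a DRE-driven firefly luciferase reporter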
PXR counter = counter-screen for AHR activators: human PXR activators; shares compounds with AHR activator; cell-based PXR reporter, luciferase luminescence; activation, % at 11.6 µM; 2,300 tested, 88% active; in the data active means activation above about 11%;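 further: human hepatoma DPX-2 cells expressing full-length human PXR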
Of the large screens only hits and unclear results are named; the others gave an inactive call (follow-up assays come after a bar, where shown). Only some compounds are listed: those with a hit (about 3.2% of all), similar ones and a draw of the others.

CCn1nnnc1SCC(=O)Nc1ccc2c(c1)OCO2	none
Cc1ccnc2ccc(-c3nc4ccccc4o3)cc12	AHR activator 86.6 | AHR act cf 183.0 | PXR counter 54.1
CC(=O)Nc1cccc2c1C(=O)N(c1ccc(C)cc1)C2=O	AHR activator 99.2 | AHR act cf 98.7
NNC(=O)CCc1nc2ccccc2[nH]1	none
Cc1ccc(Nc2nc(Cl)nc(NC(C)(C)C)n2)cc1	none
Clc1ccc2nc3c4ccccc4cnn3c2c1	AHR activator 105 | AHR act cf 90 | PXR counter inactive
Cc1c(C(=O)Nc2nccs2)oc2ccc(Br)cc12	AHR activator 86 | AHR act cf 132 | PXR counter 22
CN1CCCN(C(=O)c2c(F)cccc2Cl)CC1	none
COc1cccc2c(N/N=C/c3ccccc3)cc(C)nc12	none
Cc1ccc(N/N=C(\C#N)C(=N)N2CCCCCC2)cc1	none
Nc1nn(-c2ccccc2Cl)cc1-c1nn[nH]n1	none
O=C(/C=C/c1ccc(F)cc1)N1CCc2ccccc2C1	AHR activator 100 | AHR act cf 136 | PXR counter 60
CC(C)C(=O)Nc1nnc(NC(=S)Nc2ccccc2)s1	AHR activator 104 | AHR act cf 61 | PXR counter 21
COc1ccc(C(=O)N/C(=C\c2cn(C)c3ccccc23)C(=O)OCC(C)C)cc1	AHR activator 90 | AHR act cf 60 | PXR counter 137
CON/C=N/C(=S)Nc1ncc(C(F)(F)F)cc1Cl	none
NC(=S)N1CCCc2ccccc21	none
Cc1ccc(-n2c(=O)[nH]cc(C(=O)Nc3ccc4c(c3)OCO4)c2=O)cc1C	AHR activator 88 | AHR act cf 68
O=C(Nc1cccnc1)c1ccc(COc2cc(Cl)ccc2Cl)o1	none
CCCC(=O)Nc1nc(C)c(-c2csc(Nc3cc(OC)ccc3OC)n2)s1	AHR activator 85 | AHR act cf 76 | PXR counter 45
Cn1cc(/C=C2\SC(=O)N(c3ccccc3)C2=O)c2ccccc21	AHR activator 99 | AHR act cf 69 | PXR counter 20
c1ccc2nc3c(nc2c1)OCC1CCCCN31 (configuration not stated)	AHR activator 102.4 | AHR act cf 103.8 | PXR counter 46.2
NS(=O)(=O)c1cccc(NC(=O)CN2C(=O)C(=O)N(Cc3ccccc3)C2=O)c1	none
Cn1ccsc1=NC(=O)c1ccc(S(C)(=O)=O)cc1	none
O=C(Nc1cccc(Cl)c1)c1ccc(=O)[nH]n1	AHR activator 148.2 | AHR act cf 103.8
CN(C)c1cccc(/C=C(\C#N)c2ccccc2)c1	none
CSCCC(NS(=O)(=O)c1ccccc1F)C(=O)Nc1ccncc1 (configuration not stated)	none
COc1ccc(OC)c(/C=N/NC(=O)c2cc3c(OC)cccc3[nH]2)c1	none
O=C(Nc1c(F)cccc1F)C1CCN(C(=O)c2cccs2)CC1	none
Cc1ccc(NC(=S)N(C)C)cc1C	none
Nc1ccccc1SCCS(=O)(=O)c1ccc(Cl)cc1	none
O=C(c1ccc(=O)[nH]n1)N1CCN(S(=O)(=O)c2ccc(C(F)(F)F)cc2)CC1	none
COc1ccc(S(=O)(=O)/N=C2/NC(=O)/C(=C\c3ccco3)S2)cc1	none
Cc1cc(C(=O)NNc2ccc(C(C)C)cc2)n(C(C)(C)C)n1	none
COc1ccc(C(=O)N/C(=C\c2cn(C)c3ccccc23)C(=O)OCCN(C)C)cc1	AHR activator 100 | AHR act cf 109 | PXR counter 94
O=C(CN1CCN(C(=O)CN2C(=O)NC3(CCCC3)C2=O)CC1)Nc1cccc(F)c1	none
Cn1c(=O)c2c(nc(N3CCOCC3)n2C/C=C/c2ccccc2)n(C)c1=O	none
C=CCCC(=O)Nc1nc(C)c(-c2csc(Nc3cc(OC)ccc3OC)n2)s1	AHR activator 117 | AHR act cf 69 | PXR counter 62
COc1ccc(N=NC2C(=O)N(c3ccccc3)N=C2C)cc1 (configuration not stated)	AHR activator 51
Cc1cc(-c2n[nH]c(=S)n2Cc2ccco2)nn1C	none
Nc1ccc(Br)c2c1C(=O)c1ccccc1C2=O	AHR activator 95 | AHR act cf 58 | PXR counter 16
CCn1c(CNc2ccc(Cl)cc2)nnc1SCC#N	AHR activator 120 | AHR act cf 100 | PXR counter 48
CCOC(=O)c1ccc2c(c1)nc(-c1ccc(F)cc1)c1nccn12	AHR activator 85 | AHR act cf 99 | PXR counter 24
COc1ccc(NC(=O)c2sccc2-n2cccc2)cc1	none
COc1ccccc1OCCSc1nc2ccc([N+](=O)[O-])cc2s1	none
COc1cc(C#Cc2c(-c3cncn3C)n(C)c3ccc(-c4ccc5[nH]ccc5c4)cc23)cc(OC)c1	AHR activator 104.7 | AHR act cf 79.6 | PXR counter 28.2
COc1ccccc1-n1nnnc1SCC(=O)Nc1ccc(C)c(N)c1	AHR activator 94 | AHR act cf 81 | PXR counter 58
Nc1nc2ccccc2n1/N=C/c1ccc([N+](=O)[O-])s1	AHR activator 127.6 | AHR act cf 79.0 | PXR counter 11.4
Cc1cccc(C)c1OCCCn1ccnc1	AHR activator 136 | AHR act cf inactive | PXR counter 16
CCOC(=O)CCCCCN(Cc1ccccc1)S(=O)(=O)c1ccc([N+](=O)[O-])cc1	AHR activator 92 | AHR act cf inactive | PXR counter 27
O=C1c2ccccc2-c2nc3ccccc3nc21	AHR activator 115 | AHR act cf 149
Cc1ccc(NCc2nc3ccccc3n2C)cc1	AHR activator 80 | AHR act cf 66 | PXR counter 12
Cc1ccc(NC(=O)CSc2nnc(-c3ccc(S(=O)(=O)N4CCCC4)cc3)o2)cc1C	NTR1 agonist 46
COc1ccc(S(=O)(=O)N2CCCCC2)cc1C(=O)N1CCCCCC1	none
COc1ccc(O)c(CNn2c(-c3ccc(Br)cc3)nc3ccccc3c2=O)c1	AHR activator 62
Cc1cc(-c2nc3ccccc3o2)c2ccccc2n1	AHR activator 104.6 | AHR act cf 134.7 | PXR counter 10.6
